In the library only some 31% were active in any assay of this set; here they are far more common.
CYP2C9 inh: blockers of cytochrome P450 2C9 activity – biochemical, luminescence, ADME assay, primary screen; inhibition, % at 5 µM; actives 20% (n = 96,000); CYP2C9 Supersomes, luciferin-H conversion;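 active = blocking of liver enzyme CYP2C9 beyond about 50% at 5 µM, limit read from the data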
Target sequence (P11712 whole entry, looked up): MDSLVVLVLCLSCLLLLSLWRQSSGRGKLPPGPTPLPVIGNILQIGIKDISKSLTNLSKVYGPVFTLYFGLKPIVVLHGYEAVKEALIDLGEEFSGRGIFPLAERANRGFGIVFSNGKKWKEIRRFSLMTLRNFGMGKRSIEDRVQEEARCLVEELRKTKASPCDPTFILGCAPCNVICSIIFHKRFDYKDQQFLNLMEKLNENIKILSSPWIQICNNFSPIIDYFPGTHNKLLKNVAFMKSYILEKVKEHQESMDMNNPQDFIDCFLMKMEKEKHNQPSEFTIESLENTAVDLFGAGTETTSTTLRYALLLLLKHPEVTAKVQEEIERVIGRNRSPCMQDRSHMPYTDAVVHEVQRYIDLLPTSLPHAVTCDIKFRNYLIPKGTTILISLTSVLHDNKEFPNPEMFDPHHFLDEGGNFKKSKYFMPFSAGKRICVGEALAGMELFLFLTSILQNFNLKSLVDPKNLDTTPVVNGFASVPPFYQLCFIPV
PLAP act: PLAP enzyme activators, biochemical, luminescence, HTS | Alkaline phosphatase, placental type (Homo sapiens), P05187 | purified PLAP enzyme, luminescent substrate read-out; hits give high values | activation fold at 20 µM | actives 1.2% (n = 96,000) | AID 696, 2007; in the data active = activation fold above about 2
CYP2C19 activ: human CYP2C19 activators, primary screen, biochemical, luminescence; recombinant CYP2C19, luciferin-H EGE luminescence; hits give high values; 0 = fully inhibited enzyme, 1 = untreated enzyme; AID 1025, 2008; activation factor at 5 µM; 96,000 tested, under 10 active;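 active = activation factor of at least 2 at 5 µM in the primary screen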;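 note: 0 = wells with 2.5 mM tranylcypromine and 1 = vehicle-only wells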
CYP2C19 inh: blockers of cytochrome P450 2C19 activity – biochemical, luminescence, ADME assay, primary screen. P33261. CYP2C19 Supersomes, luciferin-H EGE luminescence, 30 min. inhibition, % at 5 µM. actives 21% (n = 96,000);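 active = CYP2C19 inhibition above a set limit at 5 µM in the primary screen, cut at about 50% in these data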;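 note: plate controls were negative control wells for no effect and 2.5 mM tranylcypromine positive control for full effect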
CYP2C9 activ: human CYP2C9 activators, primary screen, biochemical, luminescence; recombinant CYP2C9, luciferin-H conversion; hits give high values; factor 1 = untreated enzyme, 0 = blocked; activation factor at 5 µM; actives 1.4% (n = 96,000);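 active = activation factor of 2 or more for CYP2C9 at a 5 µM dose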;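 note: 0 = sulfaphenazole-blocked wells and 1 = vehicle-only wells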
* hit, by the source's call.

SMILES	CYP2C9 inh	PLAP act	CYP2C19 activ	CYP2C19 inh	CYP2C9 activ
CC1=CC(=O)OC1Cc1ccncc1 (configuration not stated)	41.6	1.2	0.8	23.5	0.6
CCCCC(=O)Nc1ccc(Br)cn1	11.9	0.9	0.4	57.3*	0.9
COc1ccc(C(C)=O)cc1COC(=O)c1ccc2c(c1)OCO2	29.7	0.9	0.9	11.1	0.7
CCOC(=O)Cn1c2ccccc2c2nc3ccccc3nc21	-1.7	1.3	0.4	57.5*	1
CCOC(=O)c1c(C)nc2sc3c(=O)n(-c4ccc(C(C)=O)cc4)nnc3c2c1-c1ccc(Cl)cc1	6.3	1.1	1	-0.3	0.9
Cc1nc(SCC(=O)NCc2ccco2)nc(C)c1C	-19.3	1.1	0.7	27.6	1.2
O=C(NC1CCCCC1)C1CCCN1S(=O)(=O)c1cccc2nsnc12 (configuration not stated)	53.6*	1	0.6	40.6	0.5
Cc1oc(-c2ccc(Cl)cc2)nc1CN1CCC(C(=O)N2CCc3ccccc3C2)CC1	15.2	1.5	0.1	89.6*	0.8
Cc1ccccc1-n1c(SCC(=O)N2CCN(c3ccccc3)CC2)nnc1-c1ccncc1	75.9*	1.5	0.2	83.8*	0.2
Cn1c(=O)c([N+](=O)[O-])c(NCc2ccccc2)c2ccccc21	-5.9	0.9	1	-4.9	1.1
COc1cccc(C(=O)O/N=C/c2ccc(Sc3ccc(C)cc3)nc2)c1	19.0	0.8	0.9	9.7	0.8
CN(NC(=O)c1ccc(Cl)cc1)c1cccc(Cl)n1	-21.7	1	0.4	55.5*	1.2
Cc1cc(Oc2ccc(C#N)cc2)nc(N2CCOCC2)n1	38.5	1.1	0.8	16.8	0.6
C=CCNS(=O)(=O)c1sccc1/C=N/O	1.8	1	0.4	59.9*	1
COc1ccc(OC)c(-c2cc(C(=O)N3CCN(c4ncccn4)CC3)c3ccccc3n2)c1	89.4*	1.3	0.3	65.0*	0.1
Cc1cc(C)n(C2CCCCC2OC(=O)c2ccccc2F)n1 (configuration not stated)	40.6	1	0.6	37.6	0.6
COC(=O)c1sccc1NC(=O)CSc1nnnn1-c1ccccc1C	-45.9	1	1.1	-9.6	1.5
Cc1csc(C(C#N)C(=O)c2cc3ccccc3o2)n1 (configuration not stated)	60.2*	1	1	4.1	0.4
CCOC(=O)c1oc2ccc(Br)cc2c1CSc1nnc(C)s1	59.3*	0.8	0.5	53.8*	0.4
CC1=CC(C)(C)N(S(=O)(=O)c2ccc(C)cc2)c2cc(C)ccc21	42.6	0.8	0.6	43.4	0.6
COc1ccc(C(=O)c2coc3ccc(O)c(CN4CCCCC4)c23)cc1	19.3	1.3	0.6	40.4	0.8
CCC(Sc1ncccc1C(=O)OC(C)C)C(=O)NCc1ccco1 (configuration not stated)	49.9	0.9	0.5	54.9*	0.5
Cc1ccc2c(c1)sc[n+]2Cc1ccccc1	68.2*	0.9	0.3	65.7*	0.3
COc1ccc(N2CCN(CCCNS(=O)(=O)c3ccc4c(c3)oc(=O)n4C)CC2)cc1	-1.7	1.4	1.1	-7.1	1
CN(C)CC(C)(C)CNS(=O)(=O)c1cccc(Cl)c1Cl	32.5	1	0.2	76.8*	0.7
SMILES	CYP2C9 inh	PLAP act	CYP2C19 activ	CYP2C19 inh	CYP2C9 activ
COc1cccc(-c2cc(C(=O)Nc3c(C)nn(Cc4ccccc4C)c3C)no2)c1	29.9	0.9	0.9	5.4	0.7
N#CC1=C(N)Oc2n[nH]c(-c3ccccc3)c2C1c1ccncc1 (configuration not stated)	88.8*	1.6	0.2	84.8*	0.1
CCOC(=O)CCn1c(CC(=O)OCC)nc2ccccc21	5.0	1	0.9	12.1	0.9
O=C(c1ccc(CNc2c(N3CCCC3)c(=O)c2=O)cc1)N1CCc2ccccc2C1	50.4*	1.6	0.6	35.3	0.5
Cc1cc(C)cc(C(=O)N2CCC(C(N)=O)CC2)c1	-81.4	1	1	-0.1	1.8
FC(F)(F)c1nnc(-c2ccccc2)nc1Sc1ccc(Cl)cc1	36.0	0.9	0.7	29.7	0.6
Cc1nc(C)c(C(=O)N/N=C/c2cn(C)c3ccccc23)s1	-23.5	1.9	0.5	52.9*	1.2
COc1ccc(N2CCN(c3nc(NCCc4ccc(OC)c(OC)c4)nc(OC)n3)CC2)cc1	83.0*	0.9	0.2	82.2*	0.2
Cc1cccc(NC(=O)c2ccc(COc3ccc(Cl)cc3Cl)o2)n1	56.1*	1.1	0.6	44.1	0.4
CSCCC(NC(=O)c1ccoc1C)C(=O)O (configuration not stated)	16.2	0.9	1	-2.6	0.8
COc1ccc(-c2cc(N)n(S(=O)(=O)c3c(F)c(F)c(F)c(F)c3F)n2)cc1OC	83.0*	1.1	0.4	58.7*	0.2
C=CCc1c(C)nc(C)nc1N/N=C/c1ccc(N(C)C)cc1	1.2	1.6	0.7	26.8	1
COc1ccc(NC(=O)C2=C(C)C(=O)OC23CCC(C)CC3)c(OC)c1 (configuration not stated)	76.7*	1.2	0.1	87.1*	0.2
C=CCn1cc(C(=O)NCc2ccco2)c(=O)c2cc(S(=O)(=O)N3CCCCCC3)ccc21	88.7*	1.5	0.6	44.1	0.1
COc1ccc(-c2nnc3ccc(SCC(=O)N4CCCCC4)nn23)cc1OC	-5.8	1	1	-0.5	1.1
CC1CCN(C(=O)CCc2ccc(S(=O)(=O)NC(C)(C)C)cc2)CC1	62.8*	1.6	0.3	74.2*	0.4
NC(=O)CSc1nnc(-c2ccc(S(=O)(=O)N3CCCC3)cc2)n1CC1CCCO1 (configuration not stated)	-4.5	0.9	1.1	-7.4	1
COc1ccccc1CC(=O)Nc1ccc(O)cc1C(=O)O	1.5	1	1.1	-6.3	1
Cn1c(CNc2ccccn2)c(C#N)c2ccccc21	11.3	0.8	0.2	75.3*	0.9
CCNS(=O)(=O)c1ccc2c3c(cccc13)C(=O)N2	29.3	0.9	0.3	69.6*	0.7
Cc1ccc(C)c(-n2nnnc2SCC(=O)NCCC2=CCCCC2)c1	39.6	1.5	0.2	75.9*	0.6
COc1ccc(C(=O)NCCn2cc(SCC(=O)N3CCOCC3)c3ccccc32)cc1	23.8	1.2	0.9	13.8	0.8
O=C1C2(c3ccccc3)CN(CCO)CC1(c1ccccc1)CN(CCO)C2	-12.2	1.7	1	0.7	1.1
CCn1cc(C(=O)NCCN(C)CCc2ccccc2)c(=O)c2cc(S(=O)(=O)N(C)C)ccc21	74.8*	1.3	0.6	37.0	0.3

From PubChem BioAssay
